Rows were chosen to be rich in hits. Some 4.1% of all compounds tested hit in one or more screens of this group.
DAX1 inh-1: DAX1 (NR0B1) inhibitors on StAR promoter, primary screen, cell-based, luminescence, SF-1 (NR5A1), full-length DAX-1 | actives 1.1% (n = 370,000) | HEK293T StAR-luciferase reporter, SF-1/DAX-1 repression relief | inhibition, % at 6.8 µM;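 active = inhibition above the mean over all tested compounds plus 3 SD, cut at about 3.6% in these data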;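 also: 0% = DAX-1 cells with DMSO and 100% = cells lacking DAX-1 with DMSO; higher inhibition means more luminescence from relief of DAX-1 repression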
DAX1 inh-2: DAX1 (NR0B1) inhibitors, primary screen, cell-based, HEK293, Gal4-DAX1, luciferase luminescence; HEK293 Gal4-DAX1 luciferase reporter; AID 504766, 2011; Nuclear receptor subfamily 0 group B member 1 (Homo sapiens), P51843; actives 0.99% (n = 340,000); inhibition, % at 6.75 µM;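 active = inhibition above the mean over all tested compounds plus 3 SD, cut at about 4.2% in these data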;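 also: 0% = DAX1-transfected cells with DMSO and 100% = empty-vector control cells with DMSO; inhibition shows as a rise in luminescence from relieved DAX1 repression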
Target sequence (P51843 207-470 limits assumed): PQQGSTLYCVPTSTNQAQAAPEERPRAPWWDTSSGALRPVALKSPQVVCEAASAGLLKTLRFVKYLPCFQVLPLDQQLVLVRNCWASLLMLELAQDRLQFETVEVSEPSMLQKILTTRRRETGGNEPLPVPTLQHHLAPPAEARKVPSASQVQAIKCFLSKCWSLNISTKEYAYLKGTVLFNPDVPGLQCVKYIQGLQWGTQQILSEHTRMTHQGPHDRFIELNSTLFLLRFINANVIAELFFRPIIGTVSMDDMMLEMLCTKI
hgDAF-12 ag: H. glycines DAF-12 receptor agonists, primary screen, cell-based, luminescence, HEK293, GAL4 fusion, UAS-luciferase | Nuclear hormone receptor DAF-12 (Heterodera glycines), GAL4 fusion | HEK293 GAL4-hgDAF12 UAS-luciferase reporter, agonist luminescence; normalized to butyrate control | activation, % at 6.8 µM | actives 1.8% (n = 370,000) | AID 687014, 2013;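 active = activation above a cutoff set at the mean of all screened compounds plus 3 SD, cut at about 10% in these data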;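 also: 0% = DMSO wells and 100% = sodium butyrate wells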
hcDAF12 agonist: H. contortus DAF-12 nuclear receptor activators, primary screen, cell-based, luminescence, HEK293, lit1-tk-luc reporter. activation, % at 6.8 µM. actives 1.4% (n = 370,000). HEK293 hcDAF-12 lit1-tk-luc reporter; 0% DMSO, 100% Δ7-dafachronic acid;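 active = activation above the mean of all tested compounds plus 3 SD, cut at about 5.5% in these data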;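 also: 100% = response to 3 µM Δ7-dafachronic acid high control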
ssDAF-12 act: S. stercoralis DAF-12 nuclear receptor activators, primary screen, cell-based, luminescence, HEK293, GRIP1 co-expression, lit1-tk-luc; HEK293 ssDAF-12/GRIP1 lit1-tk-luc reporter; % of 3 µM dafachronic acid response; activation, % at 6.8 µM; Nuclear hormone receptor DAF-12 (Strongyloides stercoralis); actives 1% (n = 370,000); AID 652126, 2013;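 active = activation above the mean over all tested compounds plus 3 SD, cut at about 0.9% in these data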;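 also: 0% = DMSO-only wells and 100% = 3 µM delta7-dafachronic acid wells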
* = called active by the depositor; ! = not confirmed by another sample.

For COC(=O)[C@]12C[C@H](CC(=O)NCC3CCCCC3)C(=O)N(Cc3ccc(Cl)cc3Cl)C1=C[C@H](C(C)(C)C)O[C@@H]2C the results were DAX1 inh-1 1, hgDAF-12 ag 2, hcDAF12 agonist -2 and ssDAF-12 act 0.
`O=C(NCCC(=O)N1CCc2ccccc21)c1ccco1` gave DAX1 inh-1 1, DAX1 inh-2 1, hgDAF-12 ag 6, hcDAF12 agonist 5.8* and ssDAF-12 act -1.
For CCN(CC(=O)Nc1c(F)cccc1F)C(=O)C1CCN(C(=O)Nc2ccccc2)CC1 the results were DAX1 inh-1 0, DAX1 inh-2 -1, hgDAF-12 ag 2, hcDAF12 agonist -1 and ssDAF-12 act -1.
For CCn1c2ccccc2c2cc(Nc3cc(C)nc4ncnn34)ccc21 the results were DAX1 inh-1 3.6*, DAX1 inh-2 -1, hgDAF-12 ag -8, hcDAF12 agonist -1 and ssDAF-12 act -2.
`O=C(O)C1CCCN(C(=O)/C=C/c2ccccc2)CC1` (stereo not drawn) gave DAX1 inh-1 0, hgDAF-12 ag -2, hcDAF12 agonist -2 and ssDAF-12 act -1.
For CC(=O)Nc1nc(C)c(-c2csc(Nc3ccccn3)n2)s1 the results were DAX1 inh-1 1, DAX1 inh-2 3, hgDAF-12 ag 10*!, hcDAF12 agonist 3 and ssDAF-12 act -1.
For CCCC(=O)Nc1ccc(C(=O)NN=C(C2CC2)C2CC2)cc1 the results were DAX1 inh-1 0, DAX1 inh-2 4.5*, hgDAF-12 ag 1, hcDAF12 agonist -2 and ssDAF-12 act -1.
For COc1ccc(/C=C2\SC(=O)N(CCC(=O)N(C)C3CCS(=O)(=O)C3)C2=O)cc1 (stereo not drawn) the results were DAX1 inh-1 0, DAX1 inh-2 0, hgDAF-12 ag -1, hcDAF12 agonist -1 and ssDAF-12 act -1.
For O=C(N/N=C/c1ccc(O)cc1)c1cccc(C(F)(F)F)c1 the results were DAX1 inh-1 0, DAX1 inh-2 -1, hgDAF-12 ag 1, hcDAF12 agonist 2 and ssDAF-12 act -1.
`C=CCn1c(N)cc(=O)nc1SCC(=O)Nc1ccc(C(=O)OC)cc1` gave DAX1 inh-1 0, DAX1 inh-2 0, hgDAF-12 ag 3, hcDAF12 agonist 0 and ssDAF-12 act -1.
COc1ccc(S(=O)(=O)NCC2CCC(C(=O)NCCCN3CCCC3=O)CC2)cc1 (stereo not drawn) was read as DAX1 inh-1 0, DAX1 inh-2 0, hgDAF-12 ag 0, hcDAF12 agonist -1 and ssDAF-12 act -1.
Screening COc1ccc(NC(=O)c2ccc3c(c2)NC(=O)CS3)cc1 returned DAX1 inh-1 4.4*, DAX1 inh-2 1, hgDAF-12 ag 5, hcDAF12 agonist 4 and ssDAF-12 act -1.
Screening COc1ccc(C(=O)Nc2nncs2)cc1S(=O)(=O)N1CC(c2ccccc2)CC1=O (stereo not drawn) returned DAX1 inh-1 0, DAX1 inh-2 8.0*, hgDAF-12 ag -4, hcDAF12 agonist -2 and ssDAF-12 act -1.
`O=C1c2ccccc2C(=O)N1CCOc1cccc(Br)c1` gave DAX1 inh-1 4.4*, DAX1 inh-2 1, hgDAF-12 ag 10, hcDAF12 agonist 2 and ssDAF-12 act 0.
`CCn1ncc(/C=N/NC(=O)c2ccc3c(c2)OCO3)c1C` gave DAX1 inh-1 -1, DAX1 inh-2 0, hgDAF-12 ag 12*, hcDAF12 agonist 0 and ssDAF-12 act -1.
`O=[N+]([O-])c1cc2c(c(CSc3ncccn3)c1)OCOC2` gave DAX1 inh-1 0, DAX1 inh-2 6.9*, hgDAF-12 ag 4, hcDAF12 agonist 1 and ssDAF-12 act 1.
For O=C(c1ccc(F)cc1)N1CCN2C(=O)c3ccccc3C12c1ccc(Cl)cc1 (stereo not drawn) the results were DAX1 inh-1 0, DAX1 inh-2 4.2*, hgDAF-12 ag -4, hcDAF12 agonist -2 and ssDAF-12 act -1.
Screening COc1ccc(C2C(C(=O)N3CCC(C)CC3)CC(=O)N2c2ccc(OC)cc2)cc1 (stereo not drawn) returned DAX1 inh-1 -1, hgDAF-12 ag 0, hcDAF12 agonist -2 and ssDAF-12 act -1.
For O=C(Nc1ccc(Cl)cc1)c1ccco1 the results were DAX1 inh-1 0, DAX1 inh-2 5.2*, hgDAF-12 ag 4, hcDAF12 agonist 2 and ssDAF-12 act 0.
CCOc1ccc(NC(=O)Cc2ccccc2)c([N+](=O)[O-])c1 was read as DAX1 inh-1 -1, DAX1 inh-2 -1, hgDAF-12 ag 4, hcDAF12 agonist 0 and ssDAF-12 act -1.
`COc1ccc(NC(=O)c2cccc3c(Br)cccc23)cc1` gave DAX1 inh-1 0, DAX1 inh-2 -2, hgDAF-12 ag 2, hcDAF12 agonist 1 and ssDAF-12 act 0.
For COc1ccc2c(CC(=O)Nc3nc(C)cs3)coc2c1 the results were DAX1 inh-1 -1, DAX1 inh-2 0, hgDAF-12 ag 2, hcDAF12 agonist -2 and ssDAF-12 act -1.
`COC(=O)CCCC(=O)OC` gave DAX1 inh-1 0, DAX1 inh-2 4.3*, hgDAF-12 ag 0, hcDAF12 agonist 2 and ssDAF-12 act -1.
`COc1ccc2cc3c(N)nn(C(=O)c4ccc(F)cc4)c3nc2c1` gave DAX1 inh-1 0, DAX1 inh-2 0, hgDAF-12 ag 12*, hcDAF12 agonist -1 and ssDAF-12 act -2.
`O=[N+]([O-])c1cccc(CSc2nnc3ccccn23)c1` gave DAX1 inh-1 1, DAX1 inh-2 4, hgDAF-12 ag -1, hcDAF12 agonist -2 and ssDAF-12 act -1.
For COc1ccc(S(=O)(=O)N2CCOC23CCN(S(=O)(=O)c2ccccc2)CC3)cc1 the results were DAX1 inh-1 1, DAX1 inh-2 4.3*, hgDAF-12 ag 2, hcDAF12 agonist -1 and ssDAF-12 act -1.
`O=C(N/N=C/c1ccc(N2CCOCC2)cc1)c1ccc(O)cc1` gave DAX1 inh-1 1, DAX1 inh-2 1, hgDAF-12 ag 0, hcDAF12 agonist -1 and ssDAF-12 act -2.
Screening O=C(Nc1ccc(F)c(Cl)c1)c1ccc2c(c1)OCO2 returned DAX1 inh-1 2, DAX1 inh-2 3, hgDAF-12 ag 11*, hcDAF12 agonist 6.2* and ssDAF-12 act 0.
